Compounds with a hit are over-represented: about 3.2% of the library has one in this group of screens.
MsrA act = bovine MsrA enzyme activators, primary screen, biochemical, absorbance, HTS; Methionine sulfoxide reductase A (Bos taurus); purified bovine MsrA, absorbance read-out; activation, % at 10.6 µM; 0.3% of 360,000 active; AID 602163, 2012; in the data active means activation above about 7.5%;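 further: 0% = vehicle and 100% = reference activator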
rCAG binder = binders of r(CAG) RNA repeats, primary screen, biochemical, fluorescence | r(CAG) RNA repeat, TO-PRO-1 dye displacement fluorescence | inhibition, % at 3 µM | 1.3% of 370,000 active;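 active means inhibition above the plate cutoff, the mean of all test compounds on that plate plus 3 SD, cut at about 35% in these data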;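 further: 0% = DMSO alone and 100% = 100 µM mitoxantrone as full dye displacement; higher means more dye released from RNA so lower well fluorescence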
DAGLB inhibitor = DAGLB lipase inhibitors, primary screen, biochemical, fluorescence, HTS; AID 504411, 2011; HEK293T DAGLB membrane lysate, EnzChek fluorogenic substrate; Diacylglycerol lipase-beta (Homo sapiens), Q8NCG7; 0.059% of 340,000 active; inhibition, % at 5.17 µM; in the data active means inhibition above about 34%;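 further: 0% = enzyme with vehicle and 100% = wells lacking enzyme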
Target sequence (Q8NCG7 whole entry, looked up): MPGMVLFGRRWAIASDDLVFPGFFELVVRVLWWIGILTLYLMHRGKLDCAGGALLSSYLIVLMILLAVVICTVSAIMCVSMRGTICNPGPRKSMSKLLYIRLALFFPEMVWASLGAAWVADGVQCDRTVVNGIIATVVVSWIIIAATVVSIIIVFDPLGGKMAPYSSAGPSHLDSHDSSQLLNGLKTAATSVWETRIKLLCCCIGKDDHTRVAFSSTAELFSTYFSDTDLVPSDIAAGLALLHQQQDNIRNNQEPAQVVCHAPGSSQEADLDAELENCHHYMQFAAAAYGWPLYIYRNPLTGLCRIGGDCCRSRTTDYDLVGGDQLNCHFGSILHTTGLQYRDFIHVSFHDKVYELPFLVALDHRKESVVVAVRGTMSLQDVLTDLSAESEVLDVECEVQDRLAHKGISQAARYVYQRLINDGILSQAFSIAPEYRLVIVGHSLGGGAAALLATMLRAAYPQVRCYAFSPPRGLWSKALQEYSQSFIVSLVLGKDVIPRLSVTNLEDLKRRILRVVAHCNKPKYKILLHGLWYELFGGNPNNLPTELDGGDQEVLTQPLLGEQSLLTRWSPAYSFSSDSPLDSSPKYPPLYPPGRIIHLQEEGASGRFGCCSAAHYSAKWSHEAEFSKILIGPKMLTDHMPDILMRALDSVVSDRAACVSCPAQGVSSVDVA
MsrA inhibitor = bovine MsrA enzyme inhibitors, primary screen, biochemical, absorbance, HTS. Methionine sulfoxide reductase A (Bos taurus). purified bovine MsrA, absorbance read-out. inhibition, % at 15.5 µM. 0.75% of 360,000 active; in the data active means inhibition above about 4.5%;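 further: 0% = vehicle wells with enzyme and 100% = reference inhibitor wells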
NadD inh = inhibitors of S. aureus NadD, primary screen, biochemical, colorimetric, uHTS. inhibition, % at 20 µM. purified NadD enzyme, colorimetric absorbance read-out. AID 602399, 2012. 0.78% of 360,000 active. Nicotinate-nucleotide adenylyltransferase NadD (Staphylococcus aureus N315); in the data active means inhibition above about 26%
Pemphigus Ab inh = inhibitors of pemphigus antibody binding to DSG3, primary screen, biochemical, bead-based, flow cytometry, scFv-GFP. Desmoglein-3 (Homo sapiens), P32926. binding (percent of control), % at 10 µM. DSG3-coupled beads, scFv-anti-DSG3-GFP binding; hits give low values. AID 588358, 2011. 0.48% of 310,000 active;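 active means binding more than 3 SD below its plate's average and above zero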;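 further: hits lower antibody fragment binding to DSG3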
* = called active by the depositor; u = inconclusive; x = no result given; ! = not confirmed by another sample.

SMILES | MsrA act | rCAG binder | DAGLB inhibitor | MsrA inhibitor | NadD inh | Pemphigus Ab inh
Cc1ccsc1C(=O)N/N=C/c1ccc2c(c1)OCO2 | -8 | -1 | -1 | 4 | 2 | 123
COC(=O)/C=C1/S/C(=N/N=C/c2ccco2)NC1=O | -6 | 8 | x | 4.6* | -6 | 108
COc1ccccc1C(=O)NC1CCCCN(Cc2ccc(C)cc2)C1=O (stereo not drawn) | x | 1 | x | x | x | x
COc1cccc(OC)c1-c1nn2c(-c3cc(-c4ccccc4)n[nH]3)nnc2s1 | -3 | 12 | 2 | 0 | 52* | 83
COc1cc(/C=C2\C(=N)N3N=C(S(C)(=O)=O)SC3=NC2=O)ccc1OCCOc1ccc(C)cc1 | -2 | 24 | -3 | 2 | 33* | u
Cc1ccc(-c2cc(C(=O)Nc3cccnc3)c3ccccc3n2)o1 | -12 | 11 | 1 | 1 | 8 | 81*
COc1ccc(-c2oc3ccc(-c4ccc(OC)nc4)cc3c2C#CC2(O)CCCCC2)cc1 | 0 | 7 | -9 | 2 | 8 | 105
CCOc1ccc(NC(=O)CCC(=O)NNC(=O)COc2ccc(C)cc2)cc1 | -5 | -4 | 0 | -1 | -5 | 84*
OC(Cn1ccnc1)c1ccc(Cl)cc1Cl (stereo not drawn) | -4 | 1 | -1 | -2 | -3 | 112
CCN1CCN(Cc2ccc(NC(=O)c3ccc(C)c(NC(=O)C4=NN(c5ccccc5)C(=O)C4)c3)cc2C(F)(F)F)CC1 | -4 | 34 | 6 | 1 | 40*! | 112
COC(=O)[C@]12C[C@H](CC(=O)N3CCOCC3)C(=O)N(Cc3cccc4ccccc34)C1=C[C@H](C(C)C)O[C@@H]2C1CC1 | x | 4 | x | x | x | x
COc1ccc2[nH]c(C)c(CCNC(=S)Nc3cc(C)ccc3C)c2c1 | 1 | 6 | 1 | -1 | 3 | -16*
O=c1nc(-c2ccccc2)c2ccccc2[nH]1 | -6 | -1 | -2 | 1 | 1 | 88*
NC(N)=NCCCS(=O)(=O)Nc1ccc(Nc2c3ccccc3nc3cc([N+](=O)[O-])ccc23)cc1 | -1 | 2 | 0 | 0 | -1 | 93
O=C(O)Cn1c2c(c3ccccc31)CSc1ccc(Cl)cc1-2 | -1 | 58* | 2 | 4 | 5 | 107
CC(C)C[C@H]1CNC(=S)N1C[C@H]1CCCN1C[C@H](Cc1ccc(O)cc1)N1C[C@H](Cc2ccccc2)N(CC2CCCCC2)C1=S | -8 | 11 | x | 1 | 9 | x
Cc1[nH]c2ccccc2c1/C=N/Nc1ccc([N+](=O)[O-])cc1S(=O)(=O)Nc1ccc(Cl)cc1 | -9 | 10 | -1 | 0 | 38* | 114
O=C(COC(=O)/C=C/c1cccc(Cl)c1)Nc1c(F)cccc1F | 1 | 2 | -3 | 1 | 5 | -5.5*
COc1cccc(OC[C@@H](O)CN2CCC(C(O)(c3ccccc3)c3ccccc3)CC2)c1 | x | -1 | x | x | x | x
COC(=O)c1cc(C(C)c2ccccc2O)n2ccccc12 (stereo not drawn) | x | 2 | x | x | x | x
Cc1ccc(C(=O)NCC(=O)OCc2nc3sc(C)c(C)c3c(=O)[nH]2)cc1 | x | 3 | x | x | x | x
Cc1ccc2[nH]c3nc(N/N=C/c4cccc(O)c4)nnc3c2c1 | -5 | 24 | 6 | 0 | 17 | 118
CCOCCn1c2ccccc2c2nc3ccccc3nc21 | -2 | -1 | -4 | 4.7* | -2 | 88
C[C@H]1CN([C@@H](C)CO)C(=O)CCCn2cc(nn2)CO[C@@H]1CN(C)C(=O)c1ccc2ccn(C)c2c1 | x | 1 | x | -1 | x | x
N#C/C(=N\Nc1ccc(S(=O)(=O)N2CCCCC2)cc1)C(N)=S | -3 | 27 | 11 | 0 | -2 | 98
SMILES | MsrA act | rCAG binder | DAGLB inhibitor | MsrA inhibitor | NadD inh | Pemphigus Ab inh
CCN(CC)C(=O)c1sc(NC(=O)c2ccc3c(c2)OCO3)c(C#N)c1C | -13 | 0 | 1 | 2 | -2 | 101
CCOC(=O)c1c(-c2ccc(OC)cc2)csc1NC(=O)CSc1nnc(C)c(=O)[nH]1 | -3 | 63* | 16 | -1 | 9 | 100
CCOc1ccccc1NCc1cc(=O)oc2cc(C)c(O)cc12 | 1 | 8 | 0 | 4 | 1 | 86*
O=C(NC(=S)Nc1nc(-c2ccccc2)cs1)c1cccnc1 | -1 | 6 | 0 | 0 | 12 | 106
CN(c1ccccc1)S(=O)(=O)c1cccc(NC(=O)C2=NNC(=O)CC2)c1 | -12 | 9 | -2 | 1 | 0 | 5.4*
Cc1cccc(OCC(=O)Nc2ccc(C(=O)Nc3ccccc3C(=O)O)cc2)c1 | -2 | 25 | 9 | 0 | 2 | 102
CCOc1cc(/C=C2\CCC/C(=C\c3cc(Cl)c(O)c(OCC)c3)C2=O)cc(Cl)c1O | -3 | 14 | 6 | 2 | 46* | 103
CN(C)C(=S)NC(=O)C(c1ccccc1)c1ccccc1 | 1 | -2 | 0 | 1 | 1 | -12*
CC(C)c1ccc(/C=c2\sc3n(c2=O)C(N)=C(C#N)C(c2ccc(C(C)C)cc2)C=3C(N)=O)cc1 (stereo not drawn) | -8 | 8 | 0 | 0 | 25 | 95
CCCCC1(C)OC(=O)C(=Cc2ccc(N(CC)CC)cc2)C(=O)O1 (stereo not drawn) | -5 | 8 | -1 | 5.2* | 14 | 317
CCCCc1nc2sc3c(=O)[nH]c(=S)[nH]c3c2c2c1CCC2 | 1 | 10 | -1 | 0 | -1 | 97
On1c(-c2ccccc2)nc2ncccc21 | -3 | 2 | 2 | 1 | -6 | 73*
CC(C)(C)C1CCN2CCCC(c3ccccc3)(C1)C2=O (stereo not drawn) | -4 | -1 | x | 1 | -3 | x
O=C(Nc1ccccc1)c1ccc(=O)n(Cc2ccc(F)c(F)c2)c1 | -2 | -7 | -1 | 1 | -1 | 104
C/C(=N\NC(=O)c1nnn(-c2nonc2N)c1CN(C)c1ccccc1)c1ccccc1O | -2 | 19 | 6 | 2 | 36* | 106
O=C(O)c1cccc(Nc2cc(Cl)c3nonc3c2[N+](=O)[O-])c1 | -7 | 4 | 0 | 4.6* | -2 | 100
COc1ccc(CN2CCN(c3cc(C)nc4c5c(C)cc(C)nc5nn34)CC2)cc1F | -3 | -1 | 2 | 1 | 5 | x
Cc1cc(/C=N/NC(=O)Cn2c3ccccc3c(=O)c3ccccc32)c(C)n1-c1ccccc1 | -3 | 20 | -1 | 1 | 45* | 94
CN(C)c1ccc(/C=N/NC(=O)c2nnn(-c3nonc3N)c2COc2ccc(F)cc2)cc1 | -3 | -2 | 0 | 1 | 17 | 77*

Source: PubChem BioAssay (several laboratories)
